Assay results as given in PubChem BioAssay (Tox21).
Inconclusive results are not listed. Active and inactive are the calls of the source. Unless noted, the call rests on the fitted dose curve; in most records, active means well fitted curve in the direction sought with a large enough effect in the repeat runs; inconclusive means weak or mixed curves; inactive means no such curve, though single readings can be large; an effect the other way counts as inactive or inconclusive.

How the values were obtained:
[1] = qHTS assay to identify small molecule agonists of the peroxisome proliferator-activated receptor delta (PPARd) signaling pathway - cell viability counter screen (AID 743211); further: nearly all actives have a fitted effect of over 55% in size
Method in brief: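 Multiplexed format: after the 2 h room-temperature LiveBLAzer B/G FRET step, CellTiter-Glo was added to the same wells. Luminescence after 30 min gave cell viability; compound exposure was 17 h at 37C.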

[2] = qHTS assay to identify small molecule antagonists of the peroxisome proliferator-activated receptor delta (PPARd) signaling pathway - cell viability counter screen (AID 743213); further: nearly all actives have a fitted effect of over 50% in size
Method in brief: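 HEK293H cells with the PPARd UAS-bla reporter, co-treated 17 h at 37 C with compounds and L165041 (300 nM final), were lysed with CellTiter-Glo. Luminescence indicated viable cell content.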

[3] = target: Bile acid receptor (Homo sapiens) (UniProt Q96RI1); assay: qHTS assay to identify small molecule antagonists of the farnesoid-X-receptor (FXR) signaling pathway (AID 743217; active means well fitted inhibition curve with a large enough effect in the signal ratio in the repeat runs, not every such curve was filed as active; the % refers to the signal ratio)
Method in brief: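 Cells carrying a UAS-driven beta-lactamase reporter (GeneBLAzer FXR-UAS-bla HEK 293T) were plated and rested 5 h at 37 °C. Compounds in DMSO were added alongside chenodeoxycholic acid agonist at 50 uM final and left 16 h at 37 °C before FRET substrate readout.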

[4] = qHTS assay to identify small molecule agonists of the farnesoid-X-receptor (FXR) signaling pathway - cell viability counter screen (AID 743218); further: nearly all actives have a fitted effect of over 45% in size
Method in brief: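 Cells were seeded, left 5 h at 37 C and 5% CO2, then dosed with compound in DMSO for 16 h. After the beta-lactamase FRET read, CellTiter-Glo was added and luminescence measured 30 min later.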

[5] = target: Bile acid receptor (Homo sapiens) (UniProt Q96RI1); assay: qHTS assay to identify small molecule agonists of the farnesoid-X-receptor (FXR) signaling pathway (AID 743220; active means well fitted activation curve with a large enough effect in the signal ratio in the repeat runs, not every such curve was filed as active; the % refers to the signal ratio)
Method in brief: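 FXR-UAS-bla HEK 293T cells carrying a UAS-driven beta-lactamase reporter were plated for 5 h at 37C/5% CO2, then exposed to DMSO-dissolved Tox21 10K compounds for 16 h at 37C. A LiveBLAzer B/G FRET substrate was loaded for 2 h at room temperature before fluorescence reading.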

[6] = qHTS assay to identify small molecule antagonists of the farnesoid-X-receptor (FXR) signaling pathway - cell viability counter screen (AID 743221; active means well fitted cell-killing curve with a large enough effect in the repeat runs, not every such curve was filed as active; further: nearly all actives have a fitted effect of over 50% in size)
Method in brief: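 CellTiter-Glo, 30 min RT, luminescence; same wells as the LiveBLAzer FRET read. Cells: FXR-UAS-bla HEK 293T. Treatment: compound with chenodeoxycholic acid 50 uM final, 16 h at 37 C.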

[7] = target: Vitamin D3 receptor (Homo sapiens) (UniProt P11473); assay: qHTS assay to identify small molecule agonists of the vitamin D receptor (VDR) signaling pathway (AID 743222; calls by dose curve)
Method in brief: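 Cells carrying a VDR-driven beta-lactamase reporter are seeded at 2,000 per well and rested 4 h. Compounds in DMSO are added for 16 h at 37C, and FRET substrate fluorescence is measured after 2 h at room temperature.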

[8] = target: Vitamin D3 receptor (Homo sapiens) (UniProt P11473); assay: qHTS assay to identify small molecule antagonists of the vitamin D receptor (VDR) signaling pathway (AID 743223; active means well fitted inhibition curve with a large enough effect in the signal ratio in the repeat runs, not every such curve was filed as active; the % refers to the signal ratio)
Method in brief: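 After VDR-bla cells are plated and left 4 h at 37C, DMSO-dissolved compounds and 3 nM (final) calcitriol agonist are added. Incubation continues 16 h at 37C; FRET beta-lactamase substrate then develops 2 h at room temperature.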

[9] = qHTS assay to identify small molecule agonists of the vitamin D receptor (VDR) signaling pathway - cell viability counter screen (AID 743224); further: series mostly up to about 63 µM; nearly all actives have a fitted effect of over 50% in size
Method in brief: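 Cells: VDR-bla, 2,000/well, settled 4 h. Treatment: compounds in DMSO, 16 h, 37C/5% CO2. Readout: CellTiter-Glo luminescence after 30 min RT.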

[10] = qHTS assay to identify small molecule antagonists of the vitamin D receptor (VDR) signaling pathway - cell viability counter screen (AID 743225); further: nearly all actives have a fitted effect of over 50% in size
Method in brief: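 Cytotoxicity toward the VDR-bla HEK 293T line was scored by ATP-based CellTiter-Glo luminescence, read in the wells already used for the beta-lactamase readout after 16 h compound treatment under 3 nM 1-alpha,25-dihydroxyvitamin D3 stimulation.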

[11] = qHTS assay to identify small molecule agonists of the NFkB signaling pathway (AID 1159509; active means well fitted curve in the direction sought with a large enough effect in the signal ratio in the repeat runs, not every such curve was filed as active; the % refers to the signal ratio; further: series mostly up to about 61 µM)
Method in brief: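 Pathway activation was measured in ME-180 cells stably expressing beta-lactamase under NF-kB response element control. Substrate cleavage was read as the 460/530 nm emission shift after 5 hr compound incubation.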

[12] = qHTS assay to identify small molecule agonists of the NFkB signaling pathway - cell viability counter screen (AID 1159515; calls by dose curve; further: series mostly up to about 61 µM; nearly all actives have a fitted effect of over 55% in size)
Method in brief: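 Cells are seeded (2,000 NFkB-bla ME-180 per well), rested overnight, and dosed with DMSO-dissolved compounds for 5 hr at 37 C. Viability is then read by CellTiter-Glo luminescence after 30 min at room temperature.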

[13] = qHTS assay to identify small molecule agonists of the endoplasmic reticulum stress response signaling pathway (AID 1159516; active means well fitted activation curve with a large enough effect in the signal ratio in the repeat runs, not every such curve was filed as active; the % refers to the signal ratio)
Method in brief: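 Cells are seeded at 1,500 per well and incubated overnight. Compounds in DMSO are added for 5 hr at 37 C, then beta-lactamase FRET substrate for 2 hr at room temperature, and fluorescence at 460 and 530 nm is measured.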

[14] = qHTS assay to identify small molecule agonists of the endoplasmic reticulum stress response signaling pathway - cell viability counter screen (AID 1159517; calls by dose curve)
Method in brief: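 ESRE-bla HeLa cells (1,500/well) were plated overnight at 37 C and exposed to compounds for 5 hr. After the 2 hr beta-lactamase substrate read, CellTiter-Glo went into the same wells, and luminescence was read after 30 min at room temperature.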

[15] = qHTS assay to identify small molecule antagonists of the retinoid-related orphan receptor gamma (ROR-gamma) signaling pathway - cell viability counter screen (AID 1159520); further: nearly all actives have a fitted effect of over 50% in size
Method in brief: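 Cytotoxicity was read from cellular ATP (CellTiter-Glo luminescence) after 16 hr at 37 C with 1 uM doxycycline induction. The inducer was added 2 hr after compound transfer to Tet-on ROR gamma CHO cells.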

[16] = target: Nuclear receptor ROR-gamma (Homo sapiens) (UniProt P51449); assay: qHTS assay to identify small molecule antagonists of the retinoid-related orphan receptor gamma (ROR-gamma) signaling pathway (AID 1159521)
Method in brief: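 Readout: ONE-Glo luciferase luminescence, 30 min at room temperature. System: Tet-on RORγ CHO, RORE-LUC. Sequence: compound 2 h, doxycycline 1 uM final, 16 h at 37 C.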

[17] = qHTS assay to identify small molecule agonists of the AP-1 signaling pathway (AID 1159526; calls by dose curve)
[18] = target: Peroxisome proliferator-activated receptor delta (Homo sapiens) (UniProt Q03181); assay: qHTS assay to identify small molecule agonists of the peroxisome proliferator-activated receptor delta (PPARd) signaling pathway (AID 743212; calls by dose curve)
Method in brief: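 Beta-lactamase reporter readout: a ratiometric FRET signal from the LiveBLAzer substrate after 2 h at room temperature. Compound exposure at 37 °C in PPARδ-bla HEK293H cells driven by an upstream activator sequence.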

[19] = target: Peroxisome proliferator-activated receptor delta (Homo sapiens) (UniProt Q03181); assay: qHTS assay to identify small molecule antagonists of the peroxisome proliferator-activated receptor delta (PPARd) signaling pathway (AID 743215; active means well fitted inhibition curve with a large enough effect in the signal ratio in the repeat runs, not every such curve was filed as active; the % refers to the signal ratio;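 further: cells stimulated with agonist L165041 at 300 nM final during compound exposure; series mostly up to about 62 µM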)
Method in brief: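 Cells: HEK293H with a UAS-driven beta-lactamase reporter responsive to PPARd. Compounds were co-added with L165041 (300 nM, final) and incubated 17 h at 37 C before a 2 h room-temperature FRET substrate step and fluorescence reading.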

[20] = qHTS assay to identify small molecule agonists of the AP-1 signaling pathway - cell viability counter screen (AID 1159525; calls by dose curve; further: nearly all actives have a fitted effect of over 55% in size)
Method in brief: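 Intracellular ATP by Cell Titer Glo luminescence (30 min, RT) in the same ME-180 AP-1-bla wells after the 5 h compound exposure at 37 °C. Normalised to tetra n-octyl ammonium bromide and DMSO controls.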

Measured: Potency

Bile acid receptor (Homo sapiens), sequence (Q96RI1 whole entry, looked up): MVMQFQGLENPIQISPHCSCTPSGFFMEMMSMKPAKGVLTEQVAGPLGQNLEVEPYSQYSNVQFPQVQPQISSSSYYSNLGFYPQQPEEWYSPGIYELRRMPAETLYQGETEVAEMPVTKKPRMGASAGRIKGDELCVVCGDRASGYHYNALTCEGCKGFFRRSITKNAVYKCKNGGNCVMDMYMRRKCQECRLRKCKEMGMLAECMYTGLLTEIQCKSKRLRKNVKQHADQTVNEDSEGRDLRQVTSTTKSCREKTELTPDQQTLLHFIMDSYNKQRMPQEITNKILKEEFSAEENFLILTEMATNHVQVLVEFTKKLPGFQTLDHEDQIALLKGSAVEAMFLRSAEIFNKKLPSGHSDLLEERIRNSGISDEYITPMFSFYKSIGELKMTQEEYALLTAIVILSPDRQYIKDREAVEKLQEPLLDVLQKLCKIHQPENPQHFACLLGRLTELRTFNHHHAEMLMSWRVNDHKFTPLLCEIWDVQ
Peroxisome proliferator-activated receptor delta (Homo sapiens), sequence (Q03181 whole entry, looked up): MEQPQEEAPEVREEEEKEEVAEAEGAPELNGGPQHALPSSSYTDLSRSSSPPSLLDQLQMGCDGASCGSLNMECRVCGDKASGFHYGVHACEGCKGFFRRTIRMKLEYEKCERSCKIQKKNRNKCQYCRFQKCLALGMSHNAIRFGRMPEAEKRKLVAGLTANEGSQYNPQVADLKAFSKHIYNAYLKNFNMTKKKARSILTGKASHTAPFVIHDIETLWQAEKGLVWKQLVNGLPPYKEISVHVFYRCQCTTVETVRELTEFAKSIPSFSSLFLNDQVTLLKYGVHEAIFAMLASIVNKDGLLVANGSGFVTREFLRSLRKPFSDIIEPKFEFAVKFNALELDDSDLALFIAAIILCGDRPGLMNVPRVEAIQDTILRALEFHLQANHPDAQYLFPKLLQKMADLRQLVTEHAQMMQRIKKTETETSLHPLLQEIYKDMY
Vitamin D3 receptor (Homo sapiens), sequence (P11473 whole entry, looked up): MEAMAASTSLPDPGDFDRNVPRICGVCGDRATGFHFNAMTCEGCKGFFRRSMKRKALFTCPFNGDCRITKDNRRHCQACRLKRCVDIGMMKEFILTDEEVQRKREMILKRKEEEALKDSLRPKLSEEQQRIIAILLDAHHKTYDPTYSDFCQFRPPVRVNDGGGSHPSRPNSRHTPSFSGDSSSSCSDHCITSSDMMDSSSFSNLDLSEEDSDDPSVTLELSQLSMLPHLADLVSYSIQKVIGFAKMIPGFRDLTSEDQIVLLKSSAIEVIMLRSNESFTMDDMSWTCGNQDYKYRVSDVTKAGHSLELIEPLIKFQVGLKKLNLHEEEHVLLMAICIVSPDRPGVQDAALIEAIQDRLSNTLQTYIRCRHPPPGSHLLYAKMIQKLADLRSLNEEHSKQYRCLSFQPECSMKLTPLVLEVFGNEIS

COC(=O)C(C)(C)C
inactive: [1] | [2] | [3] | [4] | [5] | [6] | [7] | [8] | [9] | [10] | [11] | [12] | [13] | [14] | [15] | [16] | [17]

O=C(OC1C[C@H]2CC[C@@H](C1)[N+]21CCCC1)C(O)(c1ccccc1)c1ccccc1 (stereo partly specified)
inactive: [1] | [18] | [2] | [19] | [4] | [7] | [8] | [9] | [10] | [11] | [12] | [13] | [14] | [15] | [16] | [20]

OCCc1ccncc1
inactive: [1] | [2] | [3] | [4] | [5] | [6] | [7] | [8] | [9] | [10] | [11] | [12] | [13] | [14] | [15] | [16] | [20]

O=C(O)c1cc(C(=O)O)cc([N+](=O)[O-])c1
inactive: [1] | [2] | [4] | [6] | [7] | [9] | [10] | [11] | [12] | [13] | [14] | [15] | [16] | [17]

C=CC(=O)OCCCCCCCCCC
inactive: [1] | [2] | [4] | [6] | [7] | [8] | [9] | [10] | [11] | [12] | [13] | [14] | [15] | [16]

CCCCCCCCCCCCCCCCC(=O)O
inactive: [1] | [18] | [2] | [19] | [3] | [4] | [6] | [7] | [9] | [10] | [11] | [12] | [13] | [14] | [15] | [16] | [20]

CC(C)Oc1ccccc1O
inactive: [1] | [18] | [2] | [19] | [4] | [9] | [10] | [11] | [12] | [13] | [14] | [15] | [16] | [17]

CC1(COc2ccc(CC3SC(=O)NC3=O)cc2)CCCCC1 (stereo unspecified)
inactive: [1] | [2] | [3] | [4] | [6] | [9] | [10] | [11] | [12] | [13] | [14] | [15] | [16] | [17]

N#C[C@@H]1CC(F)(F)CN1C(=O)CNC1CC2CCC(C1)N2c1ncccn1 (stereo partly specified)
inactive: [1] | [18] | [2] | [19] | [3] | [4] | [6] | [10] | [11] | [12] | [13] | [14] | [15] | [16] | [17]

CCCCCCCCCCCCCCCCN
inactive: [1] | [2] | [19] | [3] | [4] | [5] | [7] | [8] | [9] | [10] | [11] | [12] | [13] | [14] | [15] | [16] | [20]

O=Cc1ccc([N+](=O)[O-])cc1
inactive: [1] | [18] | [2] | [19] | [4] | [6] | [7] | [8] | [9] | [10] | [11] | [12] | [13] | [14] | [15] | [16] | [20]

Cc1ccc(S(=O)(=O)NC(=O)NC2CCCC2)cc1
inactive: [1] | [18] | [2] | [4] | [6] | [7] | [8] | [9] | [10] | [11] | [12] | [13] | [14] | [15] | [16] | [20]

C[C@@H](O)[C@H]1C(=O)N2C(C(=O)O)=C(S[C@@H]3CN[C@H](CNS(N)(=O)=O)C3)[C@H](C)[C@H]12
inactive: [1] | [18] | [2] | [19] | [3] | [5] | [6] | [11] | [12] | [13] | [14] | [15] | [16] | [17]

COc1ccc(/C(C)=C/C(=O)O)c(OC)c1
inactive: [1] | [18] | [2] | [19] | [4] | [6] | [7] | [8] | [9] | [10] | [11] | [12] | [13] | [14] | [15] | [16] | [17]

CCCN(C1CCN(C(=O)C2CCNCC2)CC1)[C@@H]1CCc2ccc(OC)cc2C1
inactive: [18] | [2] | [19] | [6] | [7] | [8] | [9] | [11] | [12] | [13] | [14] | [15] | [16] | [17]

CC(COc1ccccc1)NC(C)C(O)c1ccc(O)cc1 (stereo unspecified)
inactive: [1] | [18] | [19] | [4] | [5] | [6] | [7] | [10] | [11] | [12] | [13] | [14] | [15] | [16] | [20]

CCc1ccc2c(c1)C(=O)c1ccccc1C2=O
inactive: [1] | [2] | [6] | [7] | [9] | [10] | [11] | [12] | [13] | [14] | [15] | [16] | [17]
